# HCMV inh = blocks human cytomegalovirus replication. 410,000 compounds, 4.5% hits. HFF cells, HCMV-luciferase reporter, 72 h; stronger effect = lower value. activity change, negative = inhibition, % at 57.5 µM. AID 1259415; in the data active = activity change below about -60%; inconclusive = no clear call, values can overlap the other calls; inactive = above about -39%
#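 Human foreskin fibroblasts infected with luciferase-reporter HCMV at MOI 1 PFU/cell, compounds at two doses. Luciferase measured 72 h post infection; normalized to buffer-only basal and Salinomycin (10uM) controls.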
# Vaccinia Venus = vaccinia inhibition (Venus reporter); Vaccinia virus Venus reporter expression, fluorescence; Potency, µM (top dose mostly 36.5 µM), for inactives: top-dose activity change, negative = inhibition, usual class: inhibitors; 330,000 compounds, 0.46% hits; AID 720580; calls by dose curve; tested in A549 cells; note: potency is the fitted concentration of half-maximal effect; nearly all actives have a fitted effect of over 30% in size
# VACV mCherry inh = inhibitors of vaccinia virus infection (mCherry reporter signal). Vaccinia virus mCherry reporter infection, fluorescence. Potency, µM (titrated, usually from 36.5 µM), for the others: at the top dose activity change, negative = inhibition, usual class: inhibitors. 310,000 compounds, 0.63% hits; calls by dose curve; tested in A549 cells; note: potency is the fitted concentration of half-maximal effect; nearly all actives have a fitted effect of over 35% in size
# FBPA Giardia inh = inhibitors of Giardia lamblia fructose-1,6-bisphosphate aldolase | A8B2U2 | purified Giardia FBPA | Potency, µM (highest dose often 59.6 µM), inactives show top-dose activity, negative = inhibition, actives largely listed as inhibitors | 290,000 compounds, 0.71% hits | AID 2451; note: potency is the fitted concentration of half-maximal effect; nearly all actives have a fitted effect of over 55% in size
# Target sequence (A8B2U2 whole entry, looked up): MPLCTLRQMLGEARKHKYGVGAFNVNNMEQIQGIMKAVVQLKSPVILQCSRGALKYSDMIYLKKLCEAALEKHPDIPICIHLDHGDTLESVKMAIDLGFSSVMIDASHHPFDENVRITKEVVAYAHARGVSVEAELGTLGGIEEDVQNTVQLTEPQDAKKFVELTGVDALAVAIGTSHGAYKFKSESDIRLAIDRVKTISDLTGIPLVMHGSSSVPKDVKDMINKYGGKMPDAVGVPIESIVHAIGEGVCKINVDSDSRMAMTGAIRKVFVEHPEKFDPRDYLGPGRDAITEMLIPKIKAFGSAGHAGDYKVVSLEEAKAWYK
#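 40 nM FBPA preincubated 10 min at RT with compound (up to 57.5 uM final), then substrate plus GAPDH/TPI/NAD/arsenate coupling and diaphorase/resazurin added. Fluorescence read after 20 min at RT, 525/598 nm.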
# HCV inh = blocks hepatitis C virus; Huh7.5.1 HCVcc-Cre infection, luciferase reporter, 44 h; Potency, µM (highest dose often 41.8 µM), inactives show top-dose activity change, negative = inhibition, hits mostly inhibitors; 340,000 compounds, 3.4% hits; AID 651820; note: potency is the fitted concentration of half-maximal effect
#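 Infectious HCVcc-Cre (~0.5 moi) was added to cells just after compound, with cells seeded 4 h earlier at 1,000 per well. Luciferase activity after 44 h culture reported infection; substrate was incubated 15 min at room temperature before reading.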
# FMDV antiviral = foot and mouth disease virus antiviral activity | 410,000 compounds, 1.2% hits | AID 1159524 | Potency, µM (doses to about 57.9 µM), for the others: at the top dose activity change, negative = inhibition, actives largely listed as inhibitors | FMDV antiviral cell-based qHTS; calls by dose curve; tested in HEK293T cells; note: read-out not given here; potency is the fitted concentration of half-maximal effect; nearly all actives have a fitted effect of over 45% in size
# An asterisk follows results filed as active; i = inactive; u = inconclusive; x = not tested or not shown; [ ] = another dose, or the depositor's remark. This is a sample that favours compounds with a hit; in the whole collection about 7.5% have one here. Unless noted, calls come from the whole dose curve; as a rule, active = well fitted curve in the direction sought with a large enough effect; inconclusive = small, poorly fitted or top-dose-only effect, or another doubt; inactive = no such curve, though single readings can be large; an effect the other way counts as inactive or inconclusive. % is set by controls: 0 for no effect and ±100 for the full control effect.
SMILES,HCMV inh,Vaccinia Venus,VACV mCherry inh,FBPA Giardia inh,HCV inh,FMDV antiviral
COc1ccc(CNC(=O)c2sc(=O)n(Cc3ccc(C)cc3)c2C)cc1OC,-7,-4%,i,x,x,25µM*
COc1cc(CNCCCN2CCOCC2)ccc1OCC(=O)Nc1cccc(C(F)(F)F)c1,43,-13%,i,-5%,10µM*,4%
CCOc1ccc(NC(=S)Nc2ccc(OCC)cc2)cc1,-100*,-23%,-4%,2%,5%,-19%
COc1ccc(CCNC(=O)/C=C/c2ccc3ccccc3n2)cc1OC,-100*,u,u,13%,u,28µM*
CC(C)c1ccc2[nH]c(O)c(N=NC(=O)c3cccc(S(=O)(=O)N4CCCCC4)c3)c2c1,-24,-25%,u,-5%,11µM*,u
COc1cc(NC(=O)CCn2c(-c3ccccc3)cc(C(C)=O)c2C)cc(OC)c1,0,-12%,-8%,x,x,-18%
CCN(CC)S(=O)(=O)c1ccc(C(=O)NC2CC(=O)N(c3ccc4c(c3)OCCO4)C2)cc1 (stereo not given),-6,-14%,-6%,x,x,-27%
OCC(O)C1OC(c2ccccc2)OC(CO)C1O (stereo not given),16,-2%,-6%,x,4%,-20%
CCC(C)n1c(OC)nc2c1c(=O)n(C)c(=O)n2C (stereo not given),u,-7%,i,1%,-7%,23%
Cc1ccc(NC(=O)c2ccc(NCCCN3CCC(C)CC3)c([N+](=O)[O-])c2)c(C)c1,u,x,x,18%,11µM*,4%
C=CCOc1c(OC)cc(Cl)cc1C1NC(=O)NC(C)=C1C(C)=O (stereo not given),-10,-9%,-10%,7%,8%,2%
Cc1nc(NC(=O)c2ccccc2)sc1-c1csc(Nc2cccc(Cl)c2)n1,x,x,x,-13%,x,x
Cc1ccc(NC(=O)N/C=C/c2ccco2)cc1C,-108*,x,x,-6%,0%,6%
O=C(c1cnccn1)N1CCc2ccccc2C1,-100*,-10%,i,5%,13%,17%
CC(=O)NCCNc1cc(-c2ccccc2C)ncn1,x,x,x,8%,x,2%
Cc1ccccc1N(Cc1cc(=O)[nH]c2ccccc12)C(=O)C(C)C,29,-10%,-14%,4%,26%,-14%
O=C(NCc1ccc(F)cc1)c1ccc2c(c1)N(Cc1c(F)cccc1Cl)C(=O)CS2,-2,-1%,6%,x,x,u
CSc1cccc(Nc2cc(C(=O)NCCc3ccc(Cl)cc3)c3ccccc3n2)c1,-102*,u,u,x,x,-30%
COC(=O)c1ccccc1NC(=O)c1cc(CN2CCOCC2)on1,13,2%,-3%,x,x,-5%
CN1OC[C@@H]2CN[C@H](c3ccc(-c4ccc(C#N)cc4)cc3)C[C@@H]21,57,-19%,i,x,x,25%
Fc1ccc(-c2cc(-c3nc(-c4cccc(Cl)c4)no3)[nH]n2)cc1,-5,-10%,-2%,x,x,2%
Nc1ccccc1C(=O)/C=C/c1ccc2c(c1)OCO2,-71*,u,u,0%,-2%[8.37 µM],0%
CC(=O)Nc1ccccc1-c1nc2ccc(C(=O)N3CCN(c4cc(C)ccc4C)CC3)cc2[nH]c1=O,-65*,u,-21%,2%,16%,u
CCn1c(-c2ccc(S(=O)(=O)N3CCOCC3)cc2)csc1=Nc1ccc(C)c(Cl)c1,3,-23%,-1%,x,x,u
O=C(NCc1nnc(SCC(=O)N2CCN(c3ccccc3)CC2)o1)c1c(F)cccc1Cl,u,-10%,0%,-29%,-24%,u
SMILES,HCMV inh,Vaccinia Venus,VACV mCherry inh,FBPA Giardia inh,HCV inh,FMDV antiviral
CCN1C(=O)/C(=C/c2nc3ccccc3c(=O)n2-c2ccc(C)cc2)c2ccccc21,-78*,-13%,i,1%,-10%,u
Cc1nn(-c2ccccc2Cl)c(Cl)c1/C=N/Nc1nc2ccccc2s1,-94*,5%,-12%,1%,1%,0.0009µM*
C=C1NN(Cc2ccccc2)C(=O)N1c1ccc(OCc2ccccc2)cc1,x,-12%,i,x,x,x
C#CCN(C[C@@H]1[C@@H](OC(=O)Nc2cccs2)[C@@H](OC(=O)Nc2cccs2)Cn2c(=O)ccc(=O)n21)S(=O)(=O)c1ccc(C)cc1,-103*,8.9µM*,u,x,x,u
OC1(c2cccnc2)CCN(Cc2ccc3c(c2)CN(Cc2cc4ccccc4s2)CCO3)CC1,x,-21%,-24%,x,x,u
COc1ccc(C(=O)SC2=NCCS2)cc1OC,58,x,x,-2%,12%,u
COc1ccccc1N=c1sc2ccccc2n1C,-26,-3%,-20%,-3%,1.8µM*,x
CCC1CN(CCNC(=O)c2ccc(C#CC(C)(C)O)cc2)Cc2cc(OC)ccc2O1 (stereo not given),x,-8%,-15%,x,x,12%
CCOC(=O)c1cnc2ccc(Cl)cc2c1Nc1ccc(N2CCOCC2)cc1,9,-8%,-11%,x,x,22µM*
O=C(Nc1ccnn1C1CCN(C(=O)c2ccccc2C(F)(F)F)CC1)C1CC1,-78*,-7%,-14%,x,5%,15%
CC(Oc1ccc(Br)cc1)C(=O)N(Cc1ccccc1)c1c(N)n(Cc2ccccc2)c(=O)[nH]c1=O (stereo not given),-1,-24%,i,x,x,u
COc1ccc(C(O)c2ncc(-c3ccccc3Cl)[nH]2)cc1 (stereo not given),-74*,-7%,20%,x,x,38%
CCOC(=O)C1(CC2CC2)CCN(Cc2cnc(-c3ccc(OC)cc3)nc2)CC1,-62*,x,x,-10%,u,u
C[C@@H](C(=O)N1CCN(Cc2ccc3c(c2)OCO3)CC1)n1nnc2ccccc2c1=O,21,-6%,-8%,-6%,-9%,-17%
CN(C)c1ccc2c3c(cccc13)C(=O)N(c1ccccc1)C2=O,x,x,x,4%,x,x
O=C(CSc1cn(CCNC(=O)c2ccc3ccccc3c2)c2ccccc12)NCc1ccco1,-68*,u,u,3%,u,u
Cn1nnnc1SCCNCc1ccc(OCc2ccccc2Cl)cc1,-105*,-19%,i,x,x,0%
CCOC(=O)C(C(=O)Nc1cccc(C)c1)C1CCCCC1 (stereo not given),-17,-15%,i,1%,-5%,x
CCOc1ccccc1NC(=O)Cn1cc(C(=O)c2cccc(OC)c2)c(=O)c2ccc(C)nc21,-35,11%,6%,x,x,u
COC(=O)c1ccc(COc2ccc(-c3nn[nH]n3)cc2)cc1,-107*,x,x,17%,7%,13%

# Source: PubChem (National Center for Advancing Translational Sciences (NCATS))
